Among all 1,300 compounds or so, about 270 (21%) were called active. The rule behind the calls is not given here. The list is a sample of the results. Entries with a potency or affinity are not part of this list.

A short description of the test: cytotoxicity in parental SK-MEL-5 melanoma cells – cell-based, CellTiter-Glo, cherry-picked, set 3, orthogonal assay for MITF inhibitor project, dose response (AID 493240). The settings on record: SK-MEL-5 viability, ATP luminescence (CellTiter-Glo), 24 h; series mostly up to 35 µM. Background: In ATP-based viability assays light output follows the ATP content of the culture.
Regarding `CCCCC(=O)N/C(N)=N/c1nc2ccccc2o1`, the result was inactive.

Turning to `C=CCn1cccc(C(=O)Nc2ccc(C)c(Cl)c2)c1=O`, the result was inactive. Consider `N#C/C(C(=O)c1ccccc1)=C1/CCCCCN1`, for which the result was inactive. Turning to `Cc1ccc2cc(NC(=O)Cc3ccccc3)ccc2n1`, the result was inactive.

For `CCN1CCN(CCCNC(=O)c2ccc3c(Cl)c4c(nc3c2)CCCC4)CC1`, the outcome was inactive. As for `COc1cccc(/C=C2/Sc3ccc(C(=O)NCCN4CCCC4)cc3NC2=O)c1`, the result was inactive. In the case of `CCN1CCCC1CNC(=O)c1ccc2c(c1)NC(=O)/C(=C\c1ccc(OC)c(OC)c1)S2` (stereo unspecified), the outcome was inactive. In the case of `COc1ccc(/C=C2\Sc3ccc(C(=O)NCCN4CCCCCC4)cc3N(C)C2=O)cc1` it was “inactive”; in that of `Cc1cccc(/C=C2/Sc3ccc(C(=O)NCCN4CCCC4)cc3NC2=O)c1`, “inactive”. Consider `CC1(C)CC(=O)c2cnc(N3CCc4ccccc43)nc2C1`, for which the result was inactive.

Take `CC1=C/C(=N\NC(=S)Nc2cccnc2)CC(C)(C)C1`: the outcome was inactive. Regarding `CC(C)(C)NC(=O)CCN(/N=C/c1ccc([N+](=O)[O-])o1)C1=NS(=O)(=O)c2ccccc21`, the outcome was inactive. On to `O=C1CCC2S/C(=C/Nc3ccc(C(F)(F)F)cc3)C(=O)N12` (stereo unspecified), for which the outcome was inactive.

As for `Nc1nc2n[nH]nc2c(=O)[nH]1`, the outcome was inactive. As to `CN1CCN(c2ccc(NC(=S)NC(=O)c3cccc4ccccc34)cc2)CC1`, the outcome was inactive. In the case of `CCOc1ccc(-n2c(O)c(/C=N/Nc3nc(C)cc(C)n3)c3ccccc3c2=O)cc1` it was “inactive”; in that of `O=C1N=C(N2CCOCC2)S/C1=C\C=C/c1ccccc1`, “inactive”; in that of `O=C(c1ccc(F)cc1)N1CCC(c2ccccc2)C1` (stereo unspecified), “inactive”. The entry for `COc1ccc2c(c1OC)C(=O)N(c1ccc(C)cc1)C2` is “inactive”. The entry for `Cc1cnc(NC(=O)c2nn(C)cc2[N+](=O)[O-])s1` is “inactive”. In the case of `Cn1cc([N+](=O)[O-])c(C(=O)Nc2cc(Oc3ccccc3)cc([N+](=O)[O-])c2)n1`, the outcome was inactive. As for `Cc1ccc(-n2nnnc2CNC(=O)c2ccc([N+](=O)[O-])o2)cc1C`, the result was inactive. As to `CCc1cc(C=NC2CCCCC2)c(O)s1`, the result was inactive. On to `Cc1ccc(-n2[nH]c(=O)c(-c3ccccn3)c2C)cc1`, for which the result was inactive. For the compound `O=C(Nc1ccc(Br)cc1)c1ccc2c(c1)OCO2`, the result was inactive. For the compound `O=C(CSc1nc2ccccc2[nH]1)c1ccc2c(c1)OCO2`, the outcome was inactive.

With `CCc1ccc(-c2cc(C(=O)Nn3cnnc3)c3ccccc3n2)cc1`, the outcome was inactive. Consider `CCc1ccccc1NC(=O)CN(C)C(=O)Cn1ncc(Cl)c(Cl)c1=O`, for which the outcome was inactive. Regarding `CCOC(=O)c1[nH]cnc1N=Nc1c(O)ccc2ccccc12`, the result was inactive. In the case of `O=[N+]([O-])c1ccc(/C=N/N=C/c2ccc([N+](=O)[O-])o2)o1` it was “inactive”. `O=C(N/N=C/c1ccc([N+](=O)[O-])o1)c1ccccc1-n1cccc1`: the outcome was inactive. Turning to `O=C(N/N=C/c1ccc([N+](=O)[O-])o1)c1sc2ccccc2c1Cl`, the outcome was inactive. In the case of `O=C(Cn1ncc(Cl)c(Cl)c1=O)N1CCOCC1`, the result was inactive.

With `O=[N+]([O-])c1ccc(/C=N/Nc2ccnc3cc(Cl)ccc23)o1`, the outcome was inactive.

For the compound `COc1cc(OC)cc(C(=O)Nc2ccc3c(c2)OCCO3)c1`, the result was inactive. The entry for `COc1cccc(NC(=O)Nc2cccc(C(=O)O)c2)c1` is “inactive”; for `C/C(=N/N=C(/C)c1cccs1)c1cccs1` it is “inactive”. In the case of `O=C(Nc1nc(-c2ccccn2)cs1)c1ccccc1-n1cnnn1`, the outcome was inactive. `COc1ccc(Br)cc1C(C[N+](=O)[O-])c1c(N)n(C)c(=O)n(C)c1=O` (stereo unspecified): the result was inactive. `O=C(CCC1CCCN(C(=O)c2cc3ccccc3o2)C1)NCc1ccc(F)c(F)c1` (stereo unspecified): the result was inactive. Turning to `CCOC(=O)c1sc(NC(=O)Nc2ccc(Cl)cc2)nc1C`, the result was inactive. In the case of `O=C(NC1CCCCC1)c1cc2cc(Br)ccc2o1` it was “inactive”; in that of `C=CCOc1ccc(/C=C/C(C)=N\O)cc1`, “inactive”; in that of `Cc1cc(C)c(C#N)c(SCc2nnc(-c3ccccc3)o2)n1`, “inactive”. As for `COc1ccc2nc(C)cc(SCC(=O)N/N=C/c3ccc(O)cc3O)c2c1`, the result was inactive. As to `O=C(CNC(=O)c1ccc(Br)cc1)c1ccccc1`, the result was inactive. In the case of `Nc1ccc(Oc2cccc(Oc3ccc(N)cc3)c2)cc1` it was “inactive”; in that of `O=C(Nc1cc(-c2nc3ncccc3o2)ccc1Cl)c1ccc([N+](=O)[O-])o1`, “inactive”. For `COc1ccc(C[C@H]2CN3C(=NC[C@@H]3C(C)C)N2CCNC(=O)c2ccc(C)c(Br)c2)cc1`, the result was inactive. In the case of `CCOc1ccc(C(=O)Nc2cccc(C(=O)O)c2C)cc1Cl` it was “inactive”; in that of `COc1cccc(C(=O)Oc2c(CN3CCOCC3)cc(Cl)c3cccnc23)c1`, “inactive”. As for `Cc1onc(-c2ccccc2)c1C(=O)N/N=C/c1ccc([N+](=O)[O-])s1`, the result was inactive. For the compound `Cc1ccccc1C(=O)N/N=C/c1ccc([N+](=O)[O-])s1`, the outcome was inactive. With `O=C(N/N=C/c1ccc([N+](=O)[O-])s1)c1ccccc1Br`, the result was inactive. In the case of `O=C(N/N=C/c1ccc([N+](=O)[O-])s1)c1ccccc1` it was “inactive”.

As to `O=C(CNC(=O)c1cccc(F)c1)N/N=C/c1ccc([N+](=O)[O-])s1`, the outcome was inactive. Take `O=C(N/N=C/c1ccc([N+](=O)[O-])s1)c1cccc(Br)c1`: the outcome was inactive. In the case of `CCOc1ccc(NC(=O)CCC(=O)N/N=C/c2ccc([N+](=O)[O-])s2)cc1` it was “inactive”. For `CC(=O)c1ccc(S(=O)(=O)N2CCN(C(=O)/C=C/c3ccc4ccccc4n3)CC2)cc1`, the outcome was inactive.

Regarding `CN(C)c1ccc(/C=N/N2CCN(c3ccccn3)CC2)cc1`, the outcome was inactive. Regarding `CC(=O)Nc1nc(C)c(-c2csc(Nc3cccc(C(C)=O)c3)n2)s1`, the outcome was inactive. Turning to `O=C(O)c1ccccc1C(=O)Nc1ccc(Oc2cccc3ccccc23)cc1`, the result was inactive.

`O=C(Nc1ccc(N2CCOCC2)c(Cl)c1)c1cccc(F)c1`: the outcome was inactive.

For `O=C(CNC(=O)c1ccccc1)N/N=C/c1ccc([N+](=O)[O-])s1`, the result was inactive. Turning to `O=C(Cc1ccccc1)NCC(=O)N/N=C/c1ccc([N+](=O)[O-])s1`, the result was inactive. With `CCCN1C(=O)c2ccc(C(=O)Nc3cc(C)ccc3O)cc2C1=O`, the result was inactive.

On to `Cc1cc(C)c2c(N)c(C(=O)N/N=C/c3ccccc3)sc2n1`, for which the outcome was inactive. For `Cc1c(Cl)c([N+](=O)[O-])nn1Cc1ccc(C(=O)N/N=C\c2cc(Cl)ccc2O)o1`, the result was inactive. The entry for `O=C(CCl)Nc1cccc(S(=O)(=O)NC2=NCCCCC2)c1` is “inactive”; for `O=C(Nc1cccc(S(=O)(=O)N2CCCCC2)c1)c1ccc([N+](=O)[O-])o1` it is “inactive”; for `O=C(N/N=C\c1cc(Cl)ccc1O)c1ccc(S(=O)(=O)N2CCCCC2)cc1` it is “inactive”. As to `O=C(CSc1nnnn1-c1ccc(O)cc1)Nc1cccc(S(=O)(=O)N2CCCC2)c1`, the result was inactive. Regarding `COc1ccc(NS(=O)(=O)c2cc(NC(=O)CNC(=O)c3cccc(OC)c3)ccc2C)cc1`, the result was inactive. The entry for `O=C(Nc1ccc(S(=O)(=O)N2CCCCCC2)cc1)c1[nH]ncc1[N+](=O)[O-]` is “inactive”; for `Cc1cccc(NC(=O)Cc2ccc(Br)cc2)n1` it is “inactive”. In the case of `Cc1ccc(Nc2nnc(-c3ccccc3N)o2)cc1C` it was “inactive”; in that of `COc1ccc(NC(=O)C2COc3ccccc3O2)cc1` (stereo unspecified), “inactive”. Regarding `Cn1nnnc1Sc1ncnc2scc(-c3cccs3)c12`, the result was inactive. Take `Cc1csc(NC(=O)Cc2c(F)cccc2Cl)n1`: the result was inactive.

For the compound `CC1(C)CC(=O)C=C(NC2=CC3OC(c4ccccc4)OCC3OC2=O)C1` (stereo unspecified), the outcome was inactive. In the case of `O=[N+]([O-])/C=C\c1ccc(N2CCCC2)c(F)c1` it was “inactive”.

As to `O=C(NCc1cccs1)c1nc2c(nnn2Cc2ccccc2Cl)c(=O)[nH]1`, the outcome was inactive. For the compound `COc1ccc(C2C(C#N)=C(N)Oc3c2oc(CO)cc3=O)cc1` (stereo unspecified), the result was inactive. On to `O=C(O)c1ccc(N/N=C/c2ccc3nccnc3c2)cc1`, for which the result was inactive. Take `COc1cc([N+](=O)[O-])cc(/C=N/NC(=O)c2ccc(NC(=O)c3ccc(C)cc3)cc2)c1O`: the outcome was inactive. Regarding `CCN1CCN(c2ccc(S(=O)(=O)N3CCCCC3)cc2NC(=O)/C=C/c2ccc([N+](=O)[O-])cc2)CC1`, the result was inactive. In the case of `CCN1CCN(c2ccc(S(=O)(=O)N3CCOCC3)cc2NC(=O)/C=C/c2ccc([N+](=O)[O-])cc2)CC1`, the result was inactive.

With `O=C(NC1CCCC(C(F)(F)F)C1)c1ccc([N+](=O)[O-])o1` (stereo unspecified), the outcome was inactive.

`COc1cccc(-c2ccc3c(N)c(C(=O)NC4CC4)sc3n2)c1`: the result was inactive. In the case of `CC(Oc1cccc(Br)c1)C(=O)NNC(=O)c1ccccn1` (stereo unspecified) it was “inactive”. In the case of `C/C(=N\NC(=O)C(c1ccccc1)c1ccccc1)c1ccccn1` it was “inactive”; in that of `CC1CCN(c2ccc(NC(=O)c3cccnc3)cc2)CC1`, “inactive”; in that of `COC(=O)c1ccc(/C=N/Nc2nc(C)c(C)s2)cc1`, “inactive”. For `CS/C(N)=N/N=C/c1ccc2c(c1)OCO2`, the result was inactive. The entry for `COc1cc(CN2CCC(C(N)=O)CC2)ccc1OCc1ccccc1` is “inactive”. In the case of `COc1cc2c(cc1OC)C(C)N(S(=O)(=O)c1cnc(Cl)c(Cl)c1)CC2` (stereo unspecified), the outcome was inactive. In the case of `CCOc1ccc(N/C=C/C(=O)c2ccc(OC)c(OC)c2)cc1` it was “inactive”; in that of `N/C(=N\OC(=O)c1ccc(Cl)cc1Cl)c1ccncc1`, “inactive”. The entry for `O=C1CN(c2ccccc2)C(=S)N1C(=O)c1ccccc1` is “inactive”; for `O=C1C=CC(=C(c2ccc(O)cc2)c2ccc(O)cc2)C=C1` it is “inactive”; for `COC(=O)CCS(=O)(=O)c1nc(-c2ccccc2)cc(C(F)(F)F)n1` it is “inactive”. As for `COc1ccccc1-c1cc(C(F)(F)F)nc(S(C)(=O)=O)n1`, the result was inactive. On to `N=C1C(c2nc3ccccc3[nH]2)=C(O)CN1C1CCCCC1`, for which the result was inactive. In the case of `Cc1ccc(C(=O)Nc2ccccc2Cl)cc1`, the result was inactive. `Cc1cc(C(=O)CCl)c(C)n1CCc1ccc(F)cc1`: the result was inactive. As to `Cc1ccc2nc(NC(=O)CSCC(=O)OCC(=O)c3ccccc3)sc2c1`, the outcome was inactive. On to `CCCCN=C(C)c1c(O)c2ccccc2oc1=O`, for which the result was inactive.

For the compound `COc1ccc(NC(=O)NC(=O)c2ccccc2)cc1`, the result was inactive. On to `Cc1ccc(NC(=O)c2ccccc2)cc1`, for which the outcome was inactive. Take `O=C(Nc1ccc(Cl)cc1)Nc1cccc(C(=O)O)c1`: the outcome was inactive. For `Cc1oc(=O)c(NC(=O)c2ccccc2)cc1C(=O)c1ccccc1`, the result was inactive.

The values above are taken from PubChem BioAssay AID493240 (Broad Institute, 2011).
